Screening data deposited in PubChem BioAssay by National Center for Advancing Translational Sciences (NCATS).
Shown are actives, neighbours in structure and some others; about 11% of the full set was active somewhere.
G9a block: blocks human histone lysine methyltransferase G9a; G9a H3K9 monomethylation, AlphaScreen, 2 h; AID 504332; 8.8% of 350,000 active; Q96KQ7; Potency, µM (series often up to 102 µM), usual class: inhibitors; further: nearly all actives have a fitted effect of over 75% in size
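Signal arises when biotinylated H3K9 peptide, once monomethylated, bridges streptavidin donor and antibody-captured acceptor beads. Enzyme at 20 nM was preincubated 15 min with test compounds; peptide 500 nM and SAM 20 uM then reacted for 2 h.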
BAZ2B block: inhibitors of human BAZ2B bromodomain; Q9UIF8; AlphaScreen BAZ2B-H3K14Ac peptide displacement; Potency, µM (series often up to 114 µM), most hits filed as inhibitors; 4.4% of 360,000 active; further: nearly all actives have a fitted effect of over 60% in size
Target sequence (Q9UIF8 whole entry, looked up): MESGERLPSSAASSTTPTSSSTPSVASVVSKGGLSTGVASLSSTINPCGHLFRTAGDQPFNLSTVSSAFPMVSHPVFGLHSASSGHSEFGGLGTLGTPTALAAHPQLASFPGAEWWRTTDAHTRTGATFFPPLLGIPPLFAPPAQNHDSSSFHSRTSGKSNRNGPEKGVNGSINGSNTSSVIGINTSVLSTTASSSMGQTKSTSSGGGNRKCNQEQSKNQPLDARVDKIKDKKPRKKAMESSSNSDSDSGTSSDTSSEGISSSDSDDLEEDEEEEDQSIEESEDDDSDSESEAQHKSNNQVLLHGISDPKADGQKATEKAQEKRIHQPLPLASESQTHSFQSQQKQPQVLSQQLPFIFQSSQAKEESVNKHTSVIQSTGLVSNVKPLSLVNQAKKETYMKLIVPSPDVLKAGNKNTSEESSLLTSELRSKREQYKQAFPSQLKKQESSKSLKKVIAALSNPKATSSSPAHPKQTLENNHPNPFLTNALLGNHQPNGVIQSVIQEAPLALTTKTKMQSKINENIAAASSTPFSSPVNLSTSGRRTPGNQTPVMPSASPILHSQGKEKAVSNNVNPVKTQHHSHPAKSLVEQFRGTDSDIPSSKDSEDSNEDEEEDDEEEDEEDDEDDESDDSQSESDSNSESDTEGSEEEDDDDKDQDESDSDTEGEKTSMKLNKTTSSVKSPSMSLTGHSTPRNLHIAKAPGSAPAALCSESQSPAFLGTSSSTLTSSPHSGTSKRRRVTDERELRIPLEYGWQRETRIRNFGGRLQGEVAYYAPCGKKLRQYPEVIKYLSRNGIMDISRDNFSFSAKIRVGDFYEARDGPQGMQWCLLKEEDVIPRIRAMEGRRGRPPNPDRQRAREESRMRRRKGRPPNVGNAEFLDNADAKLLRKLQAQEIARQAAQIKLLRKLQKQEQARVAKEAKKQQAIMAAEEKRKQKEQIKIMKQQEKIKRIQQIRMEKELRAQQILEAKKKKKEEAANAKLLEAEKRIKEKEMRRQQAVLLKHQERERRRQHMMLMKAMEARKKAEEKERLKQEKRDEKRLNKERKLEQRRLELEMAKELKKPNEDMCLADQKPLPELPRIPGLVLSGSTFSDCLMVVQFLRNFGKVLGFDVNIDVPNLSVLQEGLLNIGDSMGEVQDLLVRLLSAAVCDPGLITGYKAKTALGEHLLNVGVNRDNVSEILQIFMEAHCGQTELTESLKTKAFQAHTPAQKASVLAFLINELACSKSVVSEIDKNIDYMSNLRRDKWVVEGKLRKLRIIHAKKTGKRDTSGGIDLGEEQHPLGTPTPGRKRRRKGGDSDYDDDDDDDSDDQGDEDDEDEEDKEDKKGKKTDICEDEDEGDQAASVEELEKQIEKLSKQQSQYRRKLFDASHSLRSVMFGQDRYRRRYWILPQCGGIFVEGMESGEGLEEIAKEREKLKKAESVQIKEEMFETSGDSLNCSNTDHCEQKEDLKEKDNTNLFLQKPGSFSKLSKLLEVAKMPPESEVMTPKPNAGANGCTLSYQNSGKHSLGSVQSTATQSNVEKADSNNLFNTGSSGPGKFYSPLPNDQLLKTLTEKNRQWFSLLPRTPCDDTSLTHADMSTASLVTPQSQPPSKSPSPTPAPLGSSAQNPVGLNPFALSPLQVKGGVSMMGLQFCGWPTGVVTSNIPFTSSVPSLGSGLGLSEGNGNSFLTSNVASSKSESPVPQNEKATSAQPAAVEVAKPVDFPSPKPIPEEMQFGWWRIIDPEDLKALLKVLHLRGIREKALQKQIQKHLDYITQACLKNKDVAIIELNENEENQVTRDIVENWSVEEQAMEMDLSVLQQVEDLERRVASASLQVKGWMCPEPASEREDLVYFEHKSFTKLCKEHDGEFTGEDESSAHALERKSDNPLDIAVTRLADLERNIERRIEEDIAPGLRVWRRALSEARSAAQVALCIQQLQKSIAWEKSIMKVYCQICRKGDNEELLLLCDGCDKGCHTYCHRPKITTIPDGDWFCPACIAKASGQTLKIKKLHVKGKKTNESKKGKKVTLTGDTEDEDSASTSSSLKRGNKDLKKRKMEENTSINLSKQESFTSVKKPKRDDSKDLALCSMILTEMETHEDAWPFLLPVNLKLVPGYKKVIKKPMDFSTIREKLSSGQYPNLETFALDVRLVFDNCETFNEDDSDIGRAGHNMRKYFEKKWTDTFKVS
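AlphaScreen displacement: compounds (up to 110uM) incubated 30 min at room temperature with a preformed 50 nM BAZ2B/50 nM biotinylated H3K14Ac peptide complex in PBS pH 7.4 with Tween-20. Donor and acceptor beads at 10 ug/mL final added, 20 min light-protected before reading.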
HP1b chromo inh: HP1-beta chromodomain-methylated histone interaction inhibition; 0.56% of 390,000 active; P83916; AlphaScreen HP1-beta / biotin-H3K9me3 peptide binding; Potency, µM (doses to about 114 µM), actives largely listed as inhibitors; AID 540317; further: nearly all actives have a fitted effect of over 70% in size
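Compound inhibition of the preformed complex between 50 nM HP1-beta and 50 nM biotinylated H3K9me3 peptide was read by AlphaScreen. Buffer was PBS pH 7.4 with 0.01% Tween-20. Incubations ran 30 min at room temperature, with 10 ug/mL donor/acceptor beads.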
L3MBTL1 block: L3MBTL1 (human) inhibition; Q9Y468; Potency, µM (titrated, usually from 57.1 µM), hits mostly inhibitors; 0.66% of 230,000 active; AlphaScreen L3MBTL1–H3K9me1 peptide binding; further: nearly all actives have a fitted effect of over 60% in size
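AlphaScreen assay: L3MBTL1 (50 nM final) was preincubated 30 min at room temperature with biotinylated H3(1-15)K9me1 peptide (75 nM final), then 30 min with library compounds; streptavidin donor and nickel chelate acceptor beads (10 ug/mL final) added, 30 min dark.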
JMJD2A Tudor: JMJD2A Tudor domain (human) inhibition. 4.4% of 390,000 active. AlphaScreen JMJD2A-Tudor / H3K4me3 peptide binding. Potency, µM (top dose mostly 114 µM), hits mostly inhibitors. AID 504339. O75164; further: nearly all actives have a fitted effect of over 50% in size
Numbers stand for hits; n = inactive; u = inconclusive; x = not tested or not shown; [ ] = another dose, or the depositor's remark. The call rests on the fitted dose curve; in most records, active means well fitted inhibition curve with a large enough effect; inconclusive means small, poorly fitted or top-dose-only effect; inactive means no such curve, though single readings can be large or run the other way.

SMILES	G9a block	BAZ2B block	HP1b chromo inh	L3MBTL1 block	JMJD2A Tudor
CC1CCCCC1NCC(=O)Nc1ccccc1-c1ccccc1 (stereo not drawn)	6.31µM	u	n	n	n[11.4 µM]
CCCC(=O)Nc1sc(C)c(C)c1C#N	45µM	n	n	n	n
O=S(=O)(Nc1cccc2ccccc12)c1ccccc1	x	n	n	n	n
Cc1ccc(NC2=C(CC(=O)O)C(c3ccc(F)cc3)N(c3ccc(C)cc3)C2=O)cc1 (stereo not drawn)	n	n	n	x	n
Fc1ccccc1N1CCN(CC2CCCCC2)CC1	n[0.501 µM]	79µM	u	n[2.29 µM]	20µM
FC(F)(F)c1ccc(Cl)c(N/N=C/c2ccc(N3CCOCC3)s2)c1	3.98µM	n	n	n	u
COc1ccc(N(Cc2cccs2)C(=O)COc2cc(C)c(Cl)c(C)c2)cc1	n	n	n	x	n
COc1ccc(S(=O)(=O)NCCc2csc3nc(-c4ccc(Cl)cc4)nn23)cc1C	n	u	n	x	n
Cc1c(CN(C)C)c2c(n1Cc1ccccc1)C(=O)c1ccc(Br)cc1-2	18µM	22µM	u	x	40µM
Cc1ccc2c(c1)NCCO2	u	x	n	n	50µM
Cc1c(Cl)c(C(=O)Nc2nc3ccccc3n2CCN2CCCCC2)nn1C	n	u	x	x	x
CCOC(=O)c1nn(-c2ccc(C)cc2)c(=O)c2c(N)scc12	1.3µM	u	n	n	u
O=C(O)C1C2OC(C(Br)C2Br)C1C(=O)O (stereo not drawn)	x	x	n	x	n
COc1ccc(C)c2sc(N(Cc3cccnc3)C(=O)CCc3ccccc3)nc12	u	n	n	x	n
COC(=O)c1ccnc(/C=N/O)c1	u	50µM	n	u	35µM
Cn1cccc1C(=O)N1CCC2(CCCN(c3ccccc3)C2)CC1	n[12.7 µM]	x	x	x	x
CCCOc1ccc(-c2nn(-c3ccccc3)cc2/C=C2\SC(N)=NC2=O)cc1C	n	n	n	n	n
CN(CC(=O)Nc1ccccc1Cl)C1CCCCC1	n	n	n	n	n
CCCCC(CC(O)COCC(C)C)C(=O)NNC(=S)Nc1ccccc1 (stereo not drawn)	8.9µM	n	n	n	n
Cc1cccc(O)c1	n	x	x	x	x
CCCNC(=O)CCC(=O)N1Cc2cccc(OC)c2Oc2ncccc21	n	n	n	x	n
CC(=O)N1CCc2cc(CNS(=O)(=O)c3ccc(Cl)s3)ccc21	n	n	n	x	n
CCCCC(c1nnnn1CS(=O)(=O)c1ccc(C)cc1)N1CCN(c2ccccc2)CC1 (stereo not drawn)	u	n	n	u	u
Cc1cc2c(NC(=O)CC(C)(C)CC(=O)O)cccc2nn1	x	50µM	n	x	n
O=C(Oc1cc(-c2ccccc2)no1)c1ccc(Cl)cc1	79.4µM	u	n	x	n[11.4 µM]
SMILES	G9a block	BAZ2B block	HP1b chromo inh	L3MBTL1 block	JMJD2A Tudor
CCOC(=O)N1CCN(CC(O)COc2ccc(C)c(C)c2)CC1 (stereo not drawn)	n[2.33 µM]	n	n	x	n
Cc1ccnc(NC(=O)C2CC(=O)N(c3ccc4c(c3)OCCO4)C2)c1 (stereo not drawn)	n	79µM	n	x	n
Cc1ccc(-c2cc(C(=O)Nc3ccc(SC(F)F)cc3)no2)cc1F	u	u	n	x	n
O=C(NCc1ccccc1)/C(=C\c1ccc([N+](=O)[O-])cc1)NC(=O)c1ccco1	n	n	n	x	n
COc1ccccc1CNS(=O)(=O)CCNC1CCCCC1	x	x	n	x	n
COc1ccc2nc(NC(=O)CSc3n[nH]c(N)n3)sc2c1	56.2µM	n	n	n	n
COc1cc(C(=O)NCc2nnc(SCC(=O)c3ccccc3)o2)cc(OC)c1OC	40µM	n	n	x	n
Cc1ccc2cc3c(N)c(C(=O)N4CCOCC4)sc3nc2c1	28µM	n	n	n	n
COc1ccc2c(c1)Cc1sc(NC(=O)c3ccc(Cl)cc3)nc1-2	n	n	n	x	n
Cc1csc(SCC(=O)NC(=O)NC(C)(C)C)n1	n	n	n	x	n
CCn1nnc2cc(C(=O)Nc3cc(Cl)ccc3C)ccc21	n[12.7 µM]	n	n	n	n
N#CC1=C(S)N(c2ccccc2)C2(CCCCC2)NC1=O	u	u	n	n	n
CCCN(Cc1nnc(-c2ccccc2Cl)o1)C(=O)c1cc([N+](=O)[O-])cc([N+](=O)[O-])c1	50µM	x	n	x	n
CCSC1=C(C#N)C(c2ccccc2C)CC(=O)N1 (stereo not drawn)	u	n	n	x	n
COc1ccc(N2CCN(C(=O)CN3C(=O)COc4ccc(S(=O)(=O)N5CCC(C)CC5)cc43)CC2)cc1	u	u	n	x	u
COc1ccc(CNC(=O)CSc2ncn[nH]2)cc1	2.8µM	n	n	x	n
CC(C)(C)OC(=O)N/N=C/c1cccc([N+](=O)[O-])c1	50µM	x	n	x	n
COc1cc(Cl)c(C)cc1NC(=O)c1cc2c(Cl)nc3ccc(C)cc3c2s1	n	u	n	x	n
Cc1nnc(N2CCN(c3ccccc3)CC2)c2c1nnn2Cc1ccc(F)cc1	n	n	n	x	n
COc1ccccc1NC(=O)COC(=O)c1ccc(S(=O)(=O)NCc2ccco2)cc1	n[12.7 µM]	u	n	n	n
O=C(O)CCCCCNC(=O)/C(=C\c1ccco1)NC(=O)c1ccco1	u	n	n	u	n
Cc1ccc2c(c1)c1c3n2CCN(C(=O)CCl)C3CCC1 (stereo not drawn)	u	56.2µM	n	n	u
O=C(N/N=C/C(Cl)=C/c1ccccc1)c1ccccc1F	32µM	n	n	x	n
O=C(O)c1cccc(Cn2c(Cl)c(/C=N/NC(=O)c3ccccc3Cl)sc2=O)c1	n	n	n	n	n
CCNC(=S)/C(=C(/[O-])c1ccc([N+](=O)[O-])cc1)[n+]1ccccc1	x	n	n	n	n
Cc1ccc([C@H]2Nc3ccc(S(=O)(=O)Nc4cccc(Cl)c4C)cc3[C@H]3C=CC[C@H]32)cc1	14µM	u	n	x	u
CCc1ccccc1NC(=O)Cn1c(C(=O)OC)cc2oc(C)cc21	n	n	n	x	n
CC(=O)N1CC=CC1(C)C(=O)NCc1cc(F)cc(C(F)(F)F)c1 (stereo not drawn)	39.8µM	n	n	n	n
COc1ccc(NC(=O)CSc2ncc(-c3ccc(F)cc3)n2Cc2ccco2)cc1	28µM	32µM	u	u	56µM
Brc1ccc(-c2csc(N/N=C/c3ccco3)n2)cc1	u	8.91µM	n	x	n
